Values without a mark were called inactive. Results filed as inconclusive are left out. Activity calls are given as the source filed them. Unless noted, calls come from the whole dose curve; as a rule, active = well fitted curve in the direction sought with a large enough effect in the repeat runs; inconclusive = weak or mixed curves; inactive = no such curve, though single readings can be large; an effect the other way counts as inactive or inconclusive.

The target of assay [1] is Thyrotropin receptor (Homo sapiens) (UniProt P16473). Description: qHTS assay to identify small molecule agonists of the thyroid stimulating hormone receptor (TSHR) signaling pathway (AID 1224843; calls by dose curve; note: nearly all actives have a fitted effect of over 45% in size). The gist of the method:
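Agonist-mode screen: TSHR HEK293 cells received test chemicals for half an hour at room temperature, then HTRF cAMP detection reagents for one hour prior to fluorescence measurement. Each chemical ran as a 15-concentration series, triplicated.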
A general note: Quantitative high-throughput screening tests each substance at several concentrations.

The nature of assay [2]: qHTS assay to identify small molecule agonists of the hypoxia (HIF-1) signaling pathway - cell viability counter screen (AID 1224844; calls by dose curve; note: nearly all actives have a fitted effect of over 50% in size). The gist of the method: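 HRE-bla ME-180; 0.5% dFBS; cpd 17 h, 37C, 5% CO2; CellTiter-Glo lum., 30 min RT, post-FRET read, same wells.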
Assay [3] is described as follows: qHTS assay to identify small molecule agonists of H2AX (AID 1224845; active = well fitted activation curve with a large enough effect in the signal ratio in the repeat runs, not every such curve was filed as active; the % refers to the signal ratio). The gist of the method: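 Wild-type CHO-K1 cells, plated overnight, exposed 3hr at 37C to 15 concentrations (0.76% DMSO final). Lysed, then HTRF anti-pH2AX (S139) cryptate and anti-H2AX-d2 antibodies, 24 hr room temperature; 665/620 nm emission read.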
Assay [4] can be described thus: qHTS assay to identify small molecule agonists of the hypoxia (HIF-1) signaling pathway (AID 1224846; active = well fitted activation curve with a large enough effect in the signal ratio in the repeat runs, not every such curve was filed as active; the % refers to the signal ratio). The gist of the method: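 Reporter induction in HRE-bla ME-180 cells is taken as agonism: cells sit 5 hrs after plating, receive compounds or DMSO only, incubate 17 hrs at 37C under 5% CO2, and are loaded with CCF4-AM for beta-lactamase FRET measurement.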
Assay [5] is described as follows: qHTS assay to identify small molecule agonists of H2AX - cell viability counter screen (AID 1224847; calls by dose curve; note: top concentration of the series differs between compounds; nearly all actives have a fitted effect of over 30% in size). Put shortly:
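Compounds tested at 15 concentrations were incubated 3 hr at 37C with wild-type CHO-K1 cells; cellular ATP-based luminescence (CellTiter-Glo) indicated viability.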

A short description of assay [6]: qHTS assay to identify small molecule antagonists of the estrogen related receptor (ERR) signaling pathway from Tox21 library (AID 1224848). Note: nearly all actives have a fitted effect of over 50% in size. Put shortly: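 Quantitative high-throughput format: ERR reporter cells (2,000/well) pre-incubated 6 h, treated 18 h at 37 C with compounds in DMSO alongside positive and negative controls, then read by ONE-Glo luminescence.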

The nature of assay [7]: qHTS assay to identify small molecule agonists of the estrogen related receptor (ERR) signaling pathway from Tox21 library (AID 1224849; calls by dose curve; note: nearly all actives have a fitted effect of over 15% in size). The conditions noted are these: ERR reporter cell line, ONE-Glo luciferase, 18 h; at 92.4 µM (top of the series) unless noted. The gist of the method: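 Tox21 compounds tested for ERR agonism in an NTP reporter cell line: 18 h treatment at 37 C, then ONE-Glo luminescence.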

A short description of assay [8]: qHTS RealTime-Glo MT Cell Viability Assay in HepG2 cells - 24 hour (AID 1224867). Note: nearly all actives have a fitted effect of over 50% in size. The gist of the method:
(§1)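 Viability was tracked continuously by NanoLuc luminescence from prosubstrate reduced by living HepG2 cells, at successive time points over 40 h of compound exposure. Cells with reagent were preincubated 5 h at 37 °C before compound addition.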

A short description of assay [9]: qHTS RealTime-Glo MT Cell Viability Assay in HEK293 cells - 32 hour (AID 1224868). Note: top concentration of the series differs between compounds; nearly all actives have a fitted effect of over 50% in size. Put shortly:
(§2)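 Viability tracked continuously by luminescence as live cells reduce a prosubstrate for NanoLuc; HEK293 cells preincubated 5 h, compound-treated at 37 C, and read at 0, 8, 16, 24, 32 and 40 h.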

A short description of assay [10]: A CellTox Green Cytotoxicity Assay to monitor cytotoxicity in HEK293 cells - 0 hour (AID 1224869). Note: nearly all actives have a fitted effect of over 50% in size. The gist of the method: (§3)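 Tox21 screen in HEK293: membrane-impermeant cyanine dye fluoresces on binding dead-cell DNA; compound pinned 5 h post-seeding, plates held at 37 C, signal read repeatedly through 40 h.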
The nature of assay [11]: qHTS RealTime-Glo MT Cell Viability Assay in HepG2 cells - 40 hour (AID 1224870). Note: nearly all actives have a fitted effect of over 50% in size. Put shortly: (§4)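 HepG2 cells (600/well) mixed with RealTime-Glo MT reagent, settled 5 h at 37 C/5% CO2 before compound addition. Nonlytic NanoLuc luminescence from viable-cell prosubstrate reduction read repeatedly during 40 h treatment at 37 C.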
The nature of assay [12]: A CellTox Green Cytotoxicity Assay to monitor cytotoxicity in HEK293 cells - 40 hour (AID 1224871). Note: nearly all actives have a fitted effect of over 45% in size. The gist of the method: as §3
Assay [13] is described as follows: qHTS RealTime-Glo MT Cell Viability Assay in HEK293 cells - 16 hour (AID 1224872). Put shortly: as §2
Assay [14] in a line: qHTS RealTime-Glo MT Cell Viability Assay in HepG2 cells - 8 hour (AID 1224873). Note: nearly all actives have a fitted effect of over 55% in size. Put shortly: as §4
Assay [15] is described as follows: qHTS RealTime-Glo MT Cell Viability Assay in HEK293 cells - 40 hour (AID 1224874). Note: nearly all actives have a fitted effect of over 50% in size. The conditions noted are these: RealTime-Glo luminescence; max response: stronger effect = lower value. Put shortly:
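HEK293 + NanoLuc + prosubstrate, 600 cells/well; 5 h, 37 C/5% CO2; compound 23 nL in DMSO by pintool; 37 C; luminescence read at 0, 8, 16, 24, 32 and 40 h time points.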

Assay [16] is described as follows: A CellTox Green Cytotoxicity Assay to monitor cytotoxicity in HEK293 cells - 24 hour (AID 1224875). Note: nearly all actives have a fitted effect of over 45% in size. Put shortly:
as §3

Assay [17] can be described thus: A CellTox Green Cytotoxicity Assay to monitor cytotoxicity in HepG2 cells - 16 hour (AID 1224876). Note: nearly all actives have a fitted effect of over 45% in size. Put shortly: (§5)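 Measurements at 0, 8, 16, 24, 32 and 40 h of treatment captured CellTox Green fluorescence in HepG2 cells that had been co-plated with reagent and preincubated 5 h at 37 C/5% CO2.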
Assay [18] is described as follows: qHTS RealTime-Glo MT Cell Viability Assay in HepG2 cells - 32 hour (AID 1224877). Note: nearly all actives have a fitted effect of over 55% in size. Put shortly:
as §1

A short description of assay [19]: A CellTox Green Cytotoxicity Assay to monitor cytotoxicity in HepG2 cells - 40 hour (AID 1224879). Note: nearly all actives have a fitted effect of over 40% in size. The gist of the method: as §5
The nature of assay [20]: A CellTox Green Cytotoxicity Assay to monitor cytotoxicity in HepG2 cells - 24 hour (AID 1224878). Note: nearly all actives have a fitted effect of over 45% in size. The gist of the method: as §5
% is set by controls: 0 for no effect and ±100 for the full control effect.

Thyrotropin receptor (Homo sapiens), sequence (P16473 whole entry, looked up): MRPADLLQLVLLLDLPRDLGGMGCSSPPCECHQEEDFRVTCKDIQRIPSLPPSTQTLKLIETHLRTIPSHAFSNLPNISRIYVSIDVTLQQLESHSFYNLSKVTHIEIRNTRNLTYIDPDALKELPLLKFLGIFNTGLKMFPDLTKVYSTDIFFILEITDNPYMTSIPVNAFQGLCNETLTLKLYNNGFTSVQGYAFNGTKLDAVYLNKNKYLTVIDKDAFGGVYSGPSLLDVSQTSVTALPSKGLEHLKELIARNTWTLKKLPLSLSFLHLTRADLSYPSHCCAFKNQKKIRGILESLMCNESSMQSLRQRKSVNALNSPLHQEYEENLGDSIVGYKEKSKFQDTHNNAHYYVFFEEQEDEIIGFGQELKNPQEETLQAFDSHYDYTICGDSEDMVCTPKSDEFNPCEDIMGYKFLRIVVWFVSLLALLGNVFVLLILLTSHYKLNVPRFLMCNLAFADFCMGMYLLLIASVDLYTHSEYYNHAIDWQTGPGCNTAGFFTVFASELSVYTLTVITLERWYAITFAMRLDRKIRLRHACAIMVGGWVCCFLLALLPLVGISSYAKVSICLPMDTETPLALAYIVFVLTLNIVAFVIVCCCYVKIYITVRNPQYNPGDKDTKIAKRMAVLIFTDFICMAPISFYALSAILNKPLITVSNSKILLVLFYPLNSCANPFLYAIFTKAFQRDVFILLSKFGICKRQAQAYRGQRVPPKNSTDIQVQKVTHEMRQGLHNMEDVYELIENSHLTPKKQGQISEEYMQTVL

On to `C[C@@H]1CN(c2c(F)c(F)c3c(=O)c(C(=O)O)cn(C4CC4)c3c2F)C[C@H](C)N1`, for which the activation in [1] was -4.01% [at 19 µM]; in [4], 0.101% [at 15.8 µM]. Also, the activity change, negative = cytotoxicity was 2.14% [at 15.8 µM] in [2], 5.9% [at 31.6 µM] in assay [5], 0.621% [at 15.8 µM] in assay [8] and 0.662% [at 15.8 µM] in assay [13]. Further, the activation (H2AX phosphorylation) in [3] was -0.115% [at 31.6 µM]. The activity, negative = inhibition in [6] is 2.94% [at 19 µM]. The activity change, positive = activation in assay [7] is 1.67% [at 19 µM] (active). Further, the activity change, negative = cytotoxic in [9] is 11.6% [at 15.8 µM]; in [11], 1.26% [at 15.8 µM]; in [18], 0.371% [at 15.8 µM]. In addition, the cytotoxicity in assay [10] is 5.43% [at 15.8 µM]. For the same compound, the cytotoxicity increase was -4.55% [at 15.8 µM] in [12], -10.9% [at 15.8 µM] in assay [17] and -9.16% [at 15.8 µM] in assay [19]. Also, in assay [14], the viability change, negative = cytotoxic is -4.32% [at 15.8 µM]. In addition, the max response in assay [15] is 10.3%. Besides, in assay [16], the activity change was 0.295% [at 15.8 µM, stronger effect = higher value].

For `CCOc1ccc(OCC)c(Cl)c1`, the Potency result in assay [1], in assay [2], in [3], in [5], in [6] and in [8] was “inactive” throughout. For the same compound, the Potency entry in [9], in [10], in assay [11], in assay [13], in [16] and in assay [17] was “inactive” each time. Also, the Potency result in [18], in assay [20] and in [19] was “inactive” throughout. In addition, the compound was called inactive in [4] and in [14]. Moreover, the activity change, positive = activation in [7] was 4.33%. In [15], the max response is 5.94%.

In the case of `FC(F)(F)c1ccccc1`, the Potency entry in assay [1], in assay [2], in assay [3], in assay [5], in [6] and in assay [8] was “inactive” throughout. Further, the Potency entry in [9], in assay [10], in assay [11], in [12], in assay [13] and in assay [16] was “inactive” throughout. Further, the Potency result in assay [17], in assay [18], in assay [20] and in assay [19] was “inactive” in each case. Further, the call in assay [4] and in [14] was inactive. Besides, the activity change, positive = activation in [7] was 2.08%. In [15], the max response was 11.8%.

With `CCCCCCCCCC#N`, the Potency result in assay [1], in assay [2], in [3], in assay [5], in assay [6] and in assay [8] was “inactive” in each case. Besides, the Potency result in [9], in assay [10], in [11], in assay [12], in [13] and in assay [16] was “inactive” throughout. The Potency result in assay [17], in [18], in assay [20] and in [19] was “inactive” in each case. In assay [4], the compound was classed as inactive. Further, the activity change, positive = activation in assay [7] was -15.2%. Besides, the max response in [15] is 0.388%.

For `O=C(Cl)c1cccc([N+](=O)[O-])c1`, the Potency entry in [1], in assay [2], in assay [3], in assay [5], in [6] and in assay [8] was “inactive” each time. In addition, the Potency entry in assay [9], in assay [10], in [11], in assay [12], in assay [13] and in assay [16] was “inactive” throughout. For the same compound, the Potency result in assay [17], in assay [18] and in assay [19] was “inactive” throughout. The compound was classed as inactive in [4] and in assay [14]. Besides, the activity change, positive = activation in assay [7] is 0.643%. In assay [15], the max response is 3.57%.

On to `CCCNC(C)(C)COC(=O)c1ccccc1`, for which the Potency entry in assay [1], in assay [2], in assay [3], in assay [5], in assay [6] and in [8] was “inactive” throughout. The Potency result in assay [9], in assay [10], in assay [11], in assay [12], in assay [13] and in [16] was “inactive” in each case. For the same compound, the Potency entry in assay [17], in assay [18], in assay [20] and in assay [19] was “inactive” in each case. The call in assay [4] and in assay [14] was inactive. Also, the activity change, positive = activation in assay [7] is 5.73% [at 42.5 µM]. In assay [15], the max response is 2.27%.

The record behind these values is PubChem BioAssay (Tox21).
